# Measurements reported in publication PMC8222333, “AsCas12a ultra nuclease facilitates the rapid generation of therapeutic cell medicines”.
# Tests used:
# [1] = target: dAsCas12a WT (Acidaminococcus sp., UniProt U2UMQ6 1-1307, D908A;E993A;D1235A); assay: Spec-seq (native PAGE EMSA with sequencing of bound and unbound); 25 mM Tris-HCl pH 7.4, 150 mM KCl, 5 mM MgCl2, 10% glycerol, 1 mM DTT, 40 ng/uL salmon sperm DNA; 400 nM Cas12a, 480 nM crRNA, 50 nM library, 37 C 1 h; native P; high values mean tight binding
# [2] = target: dAsCas12a Ultra (Acidaminococcus sp., UniProt U2UMQ6 1-1307, M537R;F870L;D908A;E993A;D1235A); assay: Spec-seq (native PAGE EMSA with sequencing of bound and unbound); 25 mM Tris-HCl pH 7.4, 150 mM KCl, 5 mM MgCl2, 10% glycerol, 1 mM DTT, 40 ng/uL salmon sperm DNA; 400 nM Cas12a, 480 nM crRNA, 50 nM library, 37 C 1 h; native PAGE at room temperature; high values mean tight binding; conditions: protein: recombinant
# [3] = target: dAsCas12a E174R (Acidaminococcus sp., UniProt U2UMQ6 1-1307, E174R;D908A;E993A;D1235A); assay: as above; conditions: protein: recombinant;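 also: relative affinity from the bound to unbound sequence frequency ratio in Spec-seq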
# [4] = target: dAsCas12a S542R (Acidaminococcus sp., UniProt U2UMQ6 1-1307, S542R;D908A;E993A;D1235A); assay: as above; conditions: protein: recombinant;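 also: relative affinity from the bound to unbound sequence frequency ratio in Spec-seq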
# [5] = target: dAsCas12a K548R (Acidaminococcus sp., UniProt U2UMQ6 1-1307, K548R;D908A;E993A;D1235A); assay: as above; conditions: protein: recombinant
# [6] = target: d-enCas12a (Acidaminococcus sp., UniProt U2UMQ6 1-1307, E174R;S542R;K548R;D908A;E993A;D1235A); assay: as above; conditions: protein: recombinant
# [7] = target: d-enCas12a-Ultra (Acidaminococcus sp., UniProt U2UMQ6 1-1307, E174R;S542R;K548R;M537R;F870L;D908A;E993A;D1235A); assay: as above; conditions: protein: recombinant;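 also: relative affinity from the bound to unbound sequence frequency ratio in Spec-seq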
Binder,binding signal [1] [lnKA],binding signal [2] [lnKA],binding signal [3] [lnKA],binding signal [4] [lnKA],binding signal [5] [lnKA],binding signal [6] [lnKA],binding signal [7] [lnKA]
TTTT (dsDNA) DNA 1: GCTATCTAGTGCTCAGTACGCACTGTTTTAGGAAACTTCTGGCAGGACCAGGTCATGAGATCGGAAGAGCACACGTCTGAACTCCAGTCA DNA 2: TGACTGGAGTTCAGACGTGTGCTCTTCCGATCTCATGACCTGGTCCTGCCAGAAGTTTCCTAAAACAGTGCGTACTGAGCACTAGATAGC RNA: AAUUUCUACUCUUGUAGAUAGGAAACUUCUGGCAGGACC,-5.51,-3.17,-2.29,-2.76,-4.73,-0.44,-0.171
ACTG (dsDNA) DNA 1: GCTATCTAGTGCTCAGTACGCACTGACTGAGGAAACTTCTGGCAGGACCAGGTCATGAGATCGGAAGAGCACACGTCTGAACTCCAGTCA DNA 2: TGACTGGAGTTCAGACGTGTGCTCTTCCGATCTCATGACCTGGTCCTGCCAGAAGTTTCCTCAGTCAGTGCGTACTGAGCACTAGATAGC RNA: AAUUUCUACUCUUGUAGAUAGGAAACUUCUGGCAGGACC,–,-7.71,-7.65,-7.86,–,-5.67,-2.87
ACTC (dsDNA) DNA 1: GCTATCTAGTGCTCAGTACGCACTGACTCAGGAAACTTCTGGCAGGACCAGGTCATGAGATCGGAAGAGCACACGTCTGAACTCCAGTCA DNA 2: TGACTGGAGTTCAGACGTGTGCTCTTCCGATCTCATGACCTGGTCCTGCCAGAAGTTTCCTGAGTCAGTGCGTACTGAGCACTAGATAGC RNA: AAUUUCUACUCUUGUAGAUAGGAAACUUCUGGCAGGACC,–,-6.74,-6.65,-7.33,–,-4.8,-1.58
ATTA (dsDNA) DNA 1: GCTATCTAGTGCTCAGTACGCACTGATTAAGGAAACTTCTGGCAGGACCAGGTCATGAGATCGGAAGAGCACACGTCTGAACTCCAGTCA DNA 2: TGACTGGAGTTCAGACGTGTGCTCTTCCGATCTCATGACCTGGTCCTGCCAGAAGTTTCCTTAATCAGTGCGTACTGAGCACTAGATAGC RNA: AAUUUCUACUCUUGUAGAUAGGAAACUUCUGGCAGGACC,-6.74,-4.56,-2.6,-4.16,-5.45,-0.456,-0.172
ATTT (dsDNA) DNA 1: GCTATCTAGTGCTCAGTACGCACTGATTTAGGAAACTTCTGGCAGGACCAGGTCATGAGATCGGAAGAGCACACGTCTGAACTCCAGTCA DNA 2: TGACTGGAGTTCAGACGTGTGCTCTTCCGATCTCATGACCTGGTCCTGCCAGAAGTTTCCTAAATCAGTGCGTACTGAGCACTAGATAGC RNA: AAUUUCUACUCUUGUAGAUAGGAAACUUCUGGCAGGACC,-8.27,-7.31,-6.8,-7.13,-8.23,-2.42,-0.548
ACTA (dsDNA) DNA 1: GCTATCTAGTGCTCAGTACGCACTGACTAAGGAAACTTCTGGCAGGACCAGGTCATGAGATCGGAAGAGCACACGTCTGAACTCCAGTCA DNA 2: TGACTGGAGTTCAGACGTGTGCTCTTCCGATCTCATGACCTGGTCCTGCCAGAAGTTTCCTTAGTCAGTGCGTACTGAGCACTAGATAGC RNA: AAUUUCUACUCUUGUAGAUAGGAAACUUCUGGCAGGACC,–,-7.24,-5.96,-7.5,–,-5.02,-1.82
AATT (dsDNA) DNA 1: GCTATCTAGTGCTCAGTACGCACTGAATTAGGAAACTTCTGGCAGGACCAGGTCATGAGATCGGAAGAGCACACGTCTGAACTCCAGTCA DNA 2: TGACTGGAGTTCAGACGTGTGCTCTTCCGATCTCATGACCTGGTCCTGCCAGAAGTTTCCTAATTCAGTGCGTACTGAGCACTAGATAGC RNA: AAUUUCUACUCUUGUAGAUAGGAAACUUCUGGCAGGACC,–,-8.59,-8.34,-8.01,–,-5.1,-2.64
ATTG (dsDNA) DNA 1: GCTATCTAGTGCTCAGTACGCACTGATTGAGGAAACTTCTGGCAGGACCAGGTCATGAGATCGGAAGAGCACACGTCTGAACTCCAGTCA DNA 2: TGACTGGAGTTCAGACGTGTGCTCTTCCGATCTCATGACCTGGTCCTGCCAGAAGTTTCCTCAATCAGTGCGTACTGAGCACTAGATAGC RNA: AAUUUCUACUCUUGUAGAUAGGAAACUUCUGGCAGGACC,-7.65,-5.43,-4.83,-4.9,-6.23,-1.2,-0.339
ATTC (dsDNA) DNA 1: GCTATCTAGTGCTCAGTACGCACTGATTCAGGAAACTTCTGGCAGGACCAGGTCATGAGATCGGAAGAGCACACGTCTGAACTCCAGTCA DNA 2: TGACTGGAGTTCAGACGTGTGCTCTTCCGATCTCATGACCTGGTCCTGCCAGAAGTTTCCTGAATCAGTGCGTACTGAGCACTAGATAGC RNA: AAUUUCUACUCUUGUAGAUAGGAAACUUCUGGCAGGACC,-6.67,-4.57,-3.93,-4.41,-5.19,-0.519,-0.186
ACTT (dsDNA) DNA 1: GCTATCTAGTGCTCAGTACGCACTGACTTAGGAAACTTCTGGCAGGACCAGGTCATGAGATCGGAAGAGCACACGTCTGAACTCCAGTCA DNA 2: TGACTGGAGTTCAGACGTGTGCTCTTCCGATCTCATGACCTGGTCCTGCCAGAAGTTTCCTAAGTCAGTGCGTACTGAGCACTAGATAGC RNA: AAUUUCUACUCUUGUAGAUAGGAAACUUCUGGCAGGACC,–,-8.57,-8.23,-7.91,–,-5.7,-3.19
AATA (dsDNA) DNA 1: GCTATCTAGTGCTCAGTACGCACTGAATAAGGAAACTTCTGGCAGGACCAGGTCATGAGATCGGAAGAGCACACGTCTGAACTCCAGTCA DNA 2: TGACTGGAGTTCAGACGTGTGCTCTTCCGATCTCATGACCTGGTCCTGCCAGAAGTTTCCTTATTCAGTGCGTACTGAGCACTAGATAGC RNA: AAUUUCUACUCUUGUAGAUAGGAAACUUCUGGCAGGACC,–,-8.32,-7.04,-8.13,–,-2.24,-0.762
AGAA (dsDNA) DNA 1: GCTATCTAGTGCTCAGTACGCACTGAGAAAGGAAACTTCTGGCAGGACCAGGTCATGAGATCGGAAGAGCACACGTCTGAACTCCAGTCA DNA 2: TGACTGGAGTTCAGACGTGTGCTCTTCCGATCTCATGACCTGGTCCTGCCAGAAGTTTCCTTTCTCAGTGCGTACTGAGCACTAGATAGC RNA: AAUUUCUACUCUUGUAGAUAGGAAACUUCUGGCAGGACC,–,-8.87,-8.92,-8.59,–,-5.61,-3.36
AGGA (dsDNA) DNA 1: GCTATCTAGTGCTCAGTACGCACTGAGGAAGGAAACTTCTGGCAGGACCAGGTCATGAGATCGGAAGAGCACACGTCTGAACTCCAGTCA DNA 2: TGACTGGAGTTCAGACGTGTGCTCTTCCGATCTCATGACCTGGTCCTGCCAGAAGTTTCCTTCCTCAGTGCGTACTGAGCACTAGATAGC RNA: AAUUUCUACUCUUGUAGAUAGGAAACUUCUGGCAGGACC,–,-8.33,–,-8.24,–,-5.52,-3.42
AATC (dsDNA) DNA 1: GCTATCTAGTGCTCAGTACGCACTGAATCAGGAAACTTCTGGCAGGACCAGGTCATGAGATCGGAAGAGCACACGTCTGAACTCCAGTCA DNA 2: TGACTGGAGTTCAGACGTGTGCTCTTCCGATCTCATGACCTGGTCCTGCCAGAAGTTTCCTGATTCAGTGCGTACTGAGCACTAGATAGC RNA: AAUUUCUACUCUUGUAGAUAGGAAACUUCUGGCAGGACC,–,-8.65,-8.08,-8.19,-8.64,-2.56,-0.883
